Results published in the supplement of paper PMC11732987, “Enantioselective OTUD7B fragment discovery through chemoproteomics screening and high-throughput optimisation” (Communications Chemistry, 2025).

Assays:
Assay in all cases: log2 ratio of Biotin-Ahx-Ub-VS probe labelling (fragment/DMSO); higher = less target engagement (more negative = stronger competition), active = hit call of the paper (q ≤ 0.05, log2 ratio ≤ -1)
Details in all cases: compound concentration: 200 uM; treatment time: 3 h
USP34 = USP34 (UniProt Q70CQ2)
Chain of USP34 (Q70CQ2 whole entry, the tested form may be a part): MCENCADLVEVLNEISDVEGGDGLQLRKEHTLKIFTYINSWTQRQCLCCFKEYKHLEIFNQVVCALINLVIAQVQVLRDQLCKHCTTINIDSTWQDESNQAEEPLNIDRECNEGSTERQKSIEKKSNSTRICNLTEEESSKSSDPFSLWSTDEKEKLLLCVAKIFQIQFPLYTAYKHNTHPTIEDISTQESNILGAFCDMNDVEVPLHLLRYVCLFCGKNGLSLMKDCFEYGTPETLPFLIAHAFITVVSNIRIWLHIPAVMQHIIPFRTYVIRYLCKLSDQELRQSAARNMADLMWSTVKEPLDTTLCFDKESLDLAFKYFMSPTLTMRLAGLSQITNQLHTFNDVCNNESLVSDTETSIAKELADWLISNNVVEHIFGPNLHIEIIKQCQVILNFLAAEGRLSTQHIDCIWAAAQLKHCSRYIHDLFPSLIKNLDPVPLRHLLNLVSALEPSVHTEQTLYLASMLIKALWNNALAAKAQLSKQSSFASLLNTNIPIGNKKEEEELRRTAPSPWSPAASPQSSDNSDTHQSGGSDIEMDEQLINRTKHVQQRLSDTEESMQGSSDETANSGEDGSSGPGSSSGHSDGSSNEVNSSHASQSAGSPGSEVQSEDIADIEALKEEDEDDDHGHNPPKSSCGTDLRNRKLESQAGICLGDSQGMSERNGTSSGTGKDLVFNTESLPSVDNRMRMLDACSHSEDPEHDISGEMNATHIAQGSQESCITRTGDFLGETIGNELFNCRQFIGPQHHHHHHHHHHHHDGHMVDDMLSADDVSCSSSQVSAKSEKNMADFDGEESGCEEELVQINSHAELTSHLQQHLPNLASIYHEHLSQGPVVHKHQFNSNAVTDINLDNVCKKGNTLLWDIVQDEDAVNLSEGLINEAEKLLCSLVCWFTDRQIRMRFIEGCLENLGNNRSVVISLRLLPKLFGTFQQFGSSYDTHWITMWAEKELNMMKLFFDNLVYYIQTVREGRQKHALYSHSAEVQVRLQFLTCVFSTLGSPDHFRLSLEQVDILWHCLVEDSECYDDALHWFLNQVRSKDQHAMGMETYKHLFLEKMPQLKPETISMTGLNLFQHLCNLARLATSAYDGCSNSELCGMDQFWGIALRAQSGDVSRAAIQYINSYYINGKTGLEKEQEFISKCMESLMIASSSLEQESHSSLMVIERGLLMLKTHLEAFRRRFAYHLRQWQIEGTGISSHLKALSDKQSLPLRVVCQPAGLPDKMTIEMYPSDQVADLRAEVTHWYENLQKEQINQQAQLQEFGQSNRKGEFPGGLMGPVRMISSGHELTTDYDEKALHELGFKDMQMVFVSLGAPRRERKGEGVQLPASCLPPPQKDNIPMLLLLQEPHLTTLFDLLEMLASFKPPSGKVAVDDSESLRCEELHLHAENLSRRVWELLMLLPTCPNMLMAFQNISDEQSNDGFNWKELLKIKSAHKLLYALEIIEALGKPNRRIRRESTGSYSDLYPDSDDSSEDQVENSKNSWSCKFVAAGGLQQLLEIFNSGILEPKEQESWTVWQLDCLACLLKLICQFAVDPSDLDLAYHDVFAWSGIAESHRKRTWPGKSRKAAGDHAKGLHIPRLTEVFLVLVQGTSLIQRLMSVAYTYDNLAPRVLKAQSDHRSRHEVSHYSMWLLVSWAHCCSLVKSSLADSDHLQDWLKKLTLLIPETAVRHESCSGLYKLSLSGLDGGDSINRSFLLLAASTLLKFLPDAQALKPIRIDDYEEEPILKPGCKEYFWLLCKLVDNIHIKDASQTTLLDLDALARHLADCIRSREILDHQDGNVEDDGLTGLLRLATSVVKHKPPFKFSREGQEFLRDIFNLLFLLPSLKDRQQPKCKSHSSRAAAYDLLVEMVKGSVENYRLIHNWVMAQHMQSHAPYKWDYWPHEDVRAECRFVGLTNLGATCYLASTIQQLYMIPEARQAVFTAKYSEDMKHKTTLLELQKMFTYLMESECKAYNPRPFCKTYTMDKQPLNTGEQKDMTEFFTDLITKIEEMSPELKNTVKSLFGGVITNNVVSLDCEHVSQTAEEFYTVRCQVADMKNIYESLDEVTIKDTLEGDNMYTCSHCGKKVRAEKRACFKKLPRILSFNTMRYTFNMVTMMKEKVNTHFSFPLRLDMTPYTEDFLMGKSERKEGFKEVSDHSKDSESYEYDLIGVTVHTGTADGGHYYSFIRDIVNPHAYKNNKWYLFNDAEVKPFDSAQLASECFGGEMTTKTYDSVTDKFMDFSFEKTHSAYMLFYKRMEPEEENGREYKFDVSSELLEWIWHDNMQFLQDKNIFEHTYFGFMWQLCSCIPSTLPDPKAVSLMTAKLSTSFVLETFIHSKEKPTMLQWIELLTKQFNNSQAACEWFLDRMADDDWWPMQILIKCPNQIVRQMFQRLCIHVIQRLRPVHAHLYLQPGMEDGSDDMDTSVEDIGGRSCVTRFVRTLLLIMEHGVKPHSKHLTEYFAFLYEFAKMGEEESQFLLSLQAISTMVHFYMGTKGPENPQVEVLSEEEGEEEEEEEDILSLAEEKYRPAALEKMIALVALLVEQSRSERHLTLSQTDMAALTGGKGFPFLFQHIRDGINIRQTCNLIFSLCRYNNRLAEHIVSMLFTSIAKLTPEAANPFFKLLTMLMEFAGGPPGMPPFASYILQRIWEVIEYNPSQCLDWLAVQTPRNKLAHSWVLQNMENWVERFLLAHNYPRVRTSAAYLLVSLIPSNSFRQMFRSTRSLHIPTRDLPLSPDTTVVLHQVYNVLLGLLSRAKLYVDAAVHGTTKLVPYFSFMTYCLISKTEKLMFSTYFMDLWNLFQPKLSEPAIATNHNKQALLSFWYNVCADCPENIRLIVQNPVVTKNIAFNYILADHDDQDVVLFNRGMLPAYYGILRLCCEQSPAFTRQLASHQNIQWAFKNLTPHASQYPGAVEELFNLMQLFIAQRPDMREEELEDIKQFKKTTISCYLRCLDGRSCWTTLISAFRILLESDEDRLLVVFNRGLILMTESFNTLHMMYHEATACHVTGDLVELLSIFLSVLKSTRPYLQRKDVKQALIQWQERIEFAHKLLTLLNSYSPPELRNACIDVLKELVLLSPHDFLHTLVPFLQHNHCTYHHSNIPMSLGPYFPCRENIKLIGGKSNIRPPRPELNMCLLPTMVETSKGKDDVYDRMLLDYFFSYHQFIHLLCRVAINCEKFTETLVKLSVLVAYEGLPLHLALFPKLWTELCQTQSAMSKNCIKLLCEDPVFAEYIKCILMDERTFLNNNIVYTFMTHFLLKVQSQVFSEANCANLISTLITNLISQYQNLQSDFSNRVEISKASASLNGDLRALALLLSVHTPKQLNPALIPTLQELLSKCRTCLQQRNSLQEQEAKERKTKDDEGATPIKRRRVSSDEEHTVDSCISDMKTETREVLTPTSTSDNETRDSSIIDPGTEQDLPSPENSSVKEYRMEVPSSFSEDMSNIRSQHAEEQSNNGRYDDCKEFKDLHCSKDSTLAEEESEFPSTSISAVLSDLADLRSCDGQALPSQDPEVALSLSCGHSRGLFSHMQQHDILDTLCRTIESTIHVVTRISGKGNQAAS
In short: (§1)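 Labelled DUBs were enriched with NeutrAvidin, digested with LysC and trypsin, and run by diaPASEF LC-MS/MS. The labelling used Biotin-Ahx-Ub-VS at 0.5 µM final for 1 h on HEK293T lysate (495 µg per sample) previously treated in triplicate with fragment at 200 µM or vehicle for 3 h. Values are average log2 fragment/vehicle ratios by unpaired t-test on global-median-normalised Spectronaut quantities of proteins with ≥2 unique peptides.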

USP36 = biological target: T1, USP36 (UniProt Q9P275)
T1 sequence (whole entry): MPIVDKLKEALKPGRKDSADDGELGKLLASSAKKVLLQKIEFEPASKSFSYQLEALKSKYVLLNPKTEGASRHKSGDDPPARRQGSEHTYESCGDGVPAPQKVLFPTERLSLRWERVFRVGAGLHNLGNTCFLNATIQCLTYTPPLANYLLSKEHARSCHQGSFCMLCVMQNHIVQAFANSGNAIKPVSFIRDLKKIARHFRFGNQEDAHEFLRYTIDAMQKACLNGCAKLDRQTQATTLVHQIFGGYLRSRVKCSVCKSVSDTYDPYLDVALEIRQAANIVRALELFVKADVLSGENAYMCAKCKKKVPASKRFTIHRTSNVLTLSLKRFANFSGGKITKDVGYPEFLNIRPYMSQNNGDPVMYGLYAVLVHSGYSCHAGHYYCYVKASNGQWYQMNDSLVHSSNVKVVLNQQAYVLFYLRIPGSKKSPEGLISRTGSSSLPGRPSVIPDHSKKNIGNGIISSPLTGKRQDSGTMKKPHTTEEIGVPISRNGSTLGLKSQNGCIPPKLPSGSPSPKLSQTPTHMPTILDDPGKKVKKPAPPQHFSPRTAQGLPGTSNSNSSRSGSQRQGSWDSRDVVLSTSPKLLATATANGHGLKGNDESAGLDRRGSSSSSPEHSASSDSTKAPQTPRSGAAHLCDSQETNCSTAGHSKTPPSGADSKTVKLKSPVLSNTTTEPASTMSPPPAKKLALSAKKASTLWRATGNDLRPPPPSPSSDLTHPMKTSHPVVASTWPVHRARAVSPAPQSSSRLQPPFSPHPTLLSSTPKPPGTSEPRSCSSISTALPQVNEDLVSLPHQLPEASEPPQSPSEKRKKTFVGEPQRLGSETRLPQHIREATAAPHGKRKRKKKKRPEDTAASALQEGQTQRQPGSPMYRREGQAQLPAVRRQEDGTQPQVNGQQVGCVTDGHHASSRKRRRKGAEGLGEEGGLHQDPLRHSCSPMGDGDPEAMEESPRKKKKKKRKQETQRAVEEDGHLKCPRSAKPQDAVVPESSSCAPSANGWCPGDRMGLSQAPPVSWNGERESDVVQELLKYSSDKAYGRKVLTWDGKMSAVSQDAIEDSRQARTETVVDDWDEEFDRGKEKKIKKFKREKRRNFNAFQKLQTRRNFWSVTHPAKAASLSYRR
In short: as §1

USP38 = biological target: T2, USP38 (UniProt Q8NB14)
T2 sequence (whole entry): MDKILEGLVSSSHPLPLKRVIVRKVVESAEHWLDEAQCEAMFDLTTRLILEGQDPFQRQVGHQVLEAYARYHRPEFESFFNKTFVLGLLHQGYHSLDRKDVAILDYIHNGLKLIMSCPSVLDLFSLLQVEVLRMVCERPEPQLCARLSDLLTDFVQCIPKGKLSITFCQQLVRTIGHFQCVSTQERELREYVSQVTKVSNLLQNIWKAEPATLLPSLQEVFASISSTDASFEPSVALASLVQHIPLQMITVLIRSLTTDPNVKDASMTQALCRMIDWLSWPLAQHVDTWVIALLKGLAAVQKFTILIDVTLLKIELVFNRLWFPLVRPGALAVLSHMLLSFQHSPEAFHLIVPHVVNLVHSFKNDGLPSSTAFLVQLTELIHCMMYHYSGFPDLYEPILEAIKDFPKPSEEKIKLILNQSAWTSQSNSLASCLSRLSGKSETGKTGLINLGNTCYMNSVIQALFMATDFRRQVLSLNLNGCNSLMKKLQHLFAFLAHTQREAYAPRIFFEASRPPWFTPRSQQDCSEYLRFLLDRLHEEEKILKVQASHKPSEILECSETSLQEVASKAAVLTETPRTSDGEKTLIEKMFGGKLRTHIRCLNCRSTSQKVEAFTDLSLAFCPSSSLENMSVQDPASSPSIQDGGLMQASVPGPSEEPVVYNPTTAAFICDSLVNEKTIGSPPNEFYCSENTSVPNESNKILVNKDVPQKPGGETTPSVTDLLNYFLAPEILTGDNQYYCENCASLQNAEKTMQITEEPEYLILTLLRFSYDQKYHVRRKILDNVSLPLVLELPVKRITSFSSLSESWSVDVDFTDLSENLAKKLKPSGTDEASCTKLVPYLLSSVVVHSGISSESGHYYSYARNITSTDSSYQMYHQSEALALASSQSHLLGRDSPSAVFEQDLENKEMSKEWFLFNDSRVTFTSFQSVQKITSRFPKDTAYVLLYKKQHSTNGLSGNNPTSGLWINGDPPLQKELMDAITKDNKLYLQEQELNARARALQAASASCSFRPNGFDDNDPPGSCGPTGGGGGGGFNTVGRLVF
In short: as §1

USP39 = biological target: T3, USP39 (UniProt Q53GS9)
T3 sequence (whole entry): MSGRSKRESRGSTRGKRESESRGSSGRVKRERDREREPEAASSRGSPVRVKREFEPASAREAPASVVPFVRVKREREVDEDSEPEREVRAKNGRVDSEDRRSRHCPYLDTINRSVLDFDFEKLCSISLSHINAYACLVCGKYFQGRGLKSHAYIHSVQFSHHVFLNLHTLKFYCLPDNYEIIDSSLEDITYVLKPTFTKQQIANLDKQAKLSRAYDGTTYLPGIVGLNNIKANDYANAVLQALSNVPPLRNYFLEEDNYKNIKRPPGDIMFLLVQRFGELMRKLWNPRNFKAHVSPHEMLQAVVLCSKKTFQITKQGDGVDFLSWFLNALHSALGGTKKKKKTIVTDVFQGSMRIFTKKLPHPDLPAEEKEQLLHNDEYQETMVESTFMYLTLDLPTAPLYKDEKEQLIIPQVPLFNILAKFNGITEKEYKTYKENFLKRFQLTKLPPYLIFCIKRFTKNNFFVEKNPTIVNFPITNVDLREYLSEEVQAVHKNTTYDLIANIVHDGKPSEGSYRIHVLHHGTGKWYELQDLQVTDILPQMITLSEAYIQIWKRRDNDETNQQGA
In short: as §1

USP4 = biological target: T4, USP4 (UniProt Q13107)
T4 sequence (whole entry): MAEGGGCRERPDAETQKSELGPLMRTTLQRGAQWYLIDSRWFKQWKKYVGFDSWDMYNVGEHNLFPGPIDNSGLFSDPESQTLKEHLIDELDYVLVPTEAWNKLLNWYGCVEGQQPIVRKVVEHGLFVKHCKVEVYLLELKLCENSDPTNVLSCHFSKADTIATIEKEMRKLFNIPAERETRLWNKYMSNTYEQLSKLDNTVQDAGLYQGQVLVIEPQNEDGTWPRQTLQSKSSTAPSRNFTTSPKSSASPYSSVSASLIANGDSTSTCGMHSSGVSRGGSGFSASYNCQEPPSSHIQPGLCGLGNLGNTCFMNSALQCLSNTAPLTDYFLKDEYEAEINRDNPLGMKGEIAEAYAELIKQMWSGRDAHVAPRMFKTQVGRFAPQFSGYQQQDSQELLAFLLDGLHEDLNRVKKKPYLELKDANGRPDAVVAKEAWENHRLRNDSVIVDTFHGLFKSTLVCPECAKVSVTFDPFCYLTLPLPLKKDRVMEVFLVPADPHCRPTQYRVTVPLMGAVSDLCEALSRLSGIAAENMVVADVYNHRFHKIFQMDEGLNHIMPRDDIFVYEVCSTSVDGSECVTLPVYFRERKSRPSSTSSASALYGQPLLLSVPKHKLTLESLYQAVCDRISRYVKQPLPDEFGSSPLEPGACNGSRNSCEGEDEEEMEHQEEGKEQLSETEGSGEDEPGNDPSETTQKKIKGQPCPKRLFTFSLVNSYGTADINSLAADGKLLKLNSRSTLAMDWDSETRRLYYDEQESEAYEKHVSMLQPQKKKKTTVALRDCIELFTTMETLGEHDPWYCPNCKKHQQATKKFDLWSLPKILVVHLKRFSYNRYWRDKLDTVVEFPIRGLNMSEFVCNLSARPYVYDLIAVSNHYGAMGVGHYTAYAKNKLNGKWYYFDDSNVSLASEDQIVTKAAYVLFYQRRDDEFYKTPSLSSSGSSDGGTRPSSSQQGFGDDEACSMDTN
In short: as §1

Measured: log2 ratio of Biotin-Ahx-Ub-VS probe labelling

Cc1cccc(C(CNC(=O)CCl)N2CCOCC2)c1.Cl (stereo not given)
inactive: USP34 -0.0673 | USP36 0.0549 | USP38 -0.0229 | USP39 -0.116 | USP4 -0.165
